Measurements: PubChem BioAssay (NCI)
Compounds without any hit were thinned out: in the full panel of roughly 83,000, 20% have a hit.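 The test compound was applied at a single concentration to cells in 96-well plates for 48 hours, and percent growth was recorded.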 A number with no mark means an inactive call. Activity calls are given as the source filed them. How the source made its calls: active means growth percent below 10; inactive means the rest.

Test system: HL-60(TB) leukemia
Assay: NCI-60 one-dose screen, 48 h (100 = growth as untreated, 0 = no growth, -100 = all killed)
Conditions: 10 µM unless noted

Compound | growth
O=C(c1ccccc1O)N1CCCC1 | 91.8%
C[C@@H]1CC[C@@H]2[C@@H]1[C@H](OC(=O)/C=C/c1ccccc1)[C@]1(CCCOCCOCCOCCOC(=O)CCCC[C@@H]3SC[C@@H]4NC(=O)N[C@@H]43)C[C@@H](OC(=O)CO)[C@@]2(C)O1 | 98.1%
N#CCC1=NC(c2cccs2)=Nc2ccccc2S1 | 90.9%
COc1ccc(-c2nn(-c3cccc(Cl)c3)cc2-c2cc(-c3ccccc3)nc(N)n2)cc1 | 56.3%
Cc1cccc(NC(=O)c2sc3nc4c(cc3c2N)C(=O)CCC4)c1 | 6.14% (active)
CN(C)CCOc1ccc2c(c1)C(=O)/C(=C\c1ncc([N+](=O)[O-])n1C)C2 | -51.8% (active)
